Results published in PubChem BioAssay.
Activity calls are given as the source filed them. Unless noted, no rule for the calls is given here.

Tests used:
[1] = compound effects on lung adenocarcinoma cell viability – A549, calcein-AM fluorescence, 48 h, basal, profiling panel (AID 1162); conditions: higher = more signal; also: test concentration not given here
[2] = compound effects on differentiated 3T3-L1 adipocyte viability – cell-based, 3T3-L1 adipocytes, calcein-AM fluorescence, 48 h, basal, profiling panel (AID 1163); conditions: 3T3-L1 adipocytes viability, higher = more signal; also: test concentration not given here
[3] = compound effects on hepatocellular carcinoma cell viability – HepG2, calcein-AM fluorescence, 48 h, basal, profiling panel (AID 1164); conditions: higher = more signal; also: test concentration not given here
[4] = compound effects on multiple myeloma cell viability – MM1S, calcein-AM fluorescence, 48 h, basal, profiling panel (AID 1165); conditions: higher = more signal; also: test concentration not given here
[5] = calcein-AM signal in unstimulated myeloma cells – cell-based, calcein-AM fluorescence, 48 h, PK04 Diversity Set, profiling panel (AID 1166); conditions: RPMI8226 myeloma viability, higher = more signal;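 also: cells grown under basal conditions without added stimulus; test concentration not given here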
[6] = JC-1 mitochondrial signal, unstimulated HepG2 cells – cell-based, JC-1 fluorescence, 24 h, 100 nL compound, profiling panel (AID 1167); conditions: HepG2 mitochondrial potential, higher = more signal; also: test concentration not given here
[7] = JC-1 mitochondrial signal, unstimulated adipocytes – cell-based, JC-1 fluorescence, 3T3-L1 adipocytes, 24 h, 100 nL compound, profiling panel (AID 1168); conditions: JC-1 mitochondrial fluorescence, higher = more signal, called active from +8 up or from −8 down; also: test concentration not given here
[8] = JC-1 mitochondrial signal, unstimulated myeloma cells – cell-based, JC-1 fluorescence, RPMI8226, 24 h, 100 nL compound, profiling panel (AID 1169); conditions: JC-1 mitochondrial potential fluorescence, higher = more signal; also: test concentration not given here
[9] = JC-1 mitochondrial signal, unstimulated MM1S myeloma – cell-based, JC-1 fluorescence, 24 h, 100 nL compound, profiling panel (AID 1170); conditions: MM1S mitochondrial potential, higher = more signal; also: test concentration not given here
[10] = resazurin metabolic signal in A549 cells – cell-based, resazurin fluorescence, 24 h, PK04 Diversity Set, profiling panel (AID 1171); conditions: A549 viability, higher = more signal, called active from +8 up or from −8 down; also: test concentration not given here
[11] = resazurin metabolic signal in HepG2 cells – cell-based, resazurin fluorescence, 24 h, PK04 Diversity Set, profiling panel (AID 1172); conditions: HepG2 viability, higher = more signal; also: test concentration not given here
[12] = budding yeast growth changes without added modifier – OD600, strain BY4716, 24 h, basal condition, primary screen (AID 1173); conditions: S. cerevisiae BY4716 growth, OD600, 24 h; higher = more signal, called active from +8 up or from −8 down
[13] = viability profiling in MM1S myeloma cells – cell-based, resazurin fluorescence, basal, 24 h, PK04 Diversity Set, profiling panel (AID 1174); conditions: higher = more signal, called active from +8 up or from −8 down; also: test concentration not given here
[14] = target: Dihydroorotate dehydrogenase (quinone), mitochondrial (Plasmodium falciparum (isolate 3D7)) (UniProt Q08210); experiment: inhibition of P. falciparum DHODH – biochemical, C-terminal His tag, absorbance 600 nm, primary screen (AID 1175); conditions: PfDHODH enzyme, DCIP absorbance 600 nm; higher = more signal, called active from +8 up or from −8 down;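 also: recombinant parasite enzyme with a five histidine tag at its C terminus; test concentration not given here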
[15] = inhibition of PAO1 biofilm formation – strain PAO1, LB-PBS medium, absorbance 600 nm, primary screen (AID 1176); also: test concentration not given here; conditions: P. aeruginosa PAO1 growth/biofilm, A600, 12 h; higher = more signal
[16] = growth modulation of vineyard yeast isolate – strain RM11-1a, OD600, basal, 24 h, primary screen (AID 1177);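 also: cultures grown under basal conditions with no added stressor; test concentration not given here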; conditions: S. cerevisiae RM11-1a growth, OD600, 24 h; higher = more signal, called active from +8 up or from −8 down
[17] = growth of efflux-deficient E. coli DRC39 – strain DRC39, OD650, 24 h, E. coli filamentation inducers, primary screen (AID 1178);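 also: growth measured as culture turbidity by optical density at 650 nm; test concentration not given here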; conditions: E. coli DRC39 acrAB, higher = more signal, called active from +8 up or from −8 down
[18] = growth of efflux-deficient E. coli DRC39 – strain DRC39, OD650, 48 h, E. coli filamentation inducers, primary screen (AID 1179);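 also: screen aims at cell division blockers that make cells filament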; conditions: E. coli DRC39 delta-acrAB growth, higher = more signal, called active from +8 up or from −8 down
[19] = viability profiling in RPMI8226 myeloma cells – cell-based, resazurin fluorescence, basal, 24 h, PK04 Diversity Set, profiling panel (AID 1180); conditions: higher = more signal;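 also: RPMI8826 multiple myeloma cell line at 5000 cells per well; test concentration not given here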
[20] = target: E3 ubiquitin-protein ligase XIAP (Homo sapiens) (UniProt P98170); experiment: small molecules binding XIAP protein – biophysical, small-molecule microarray, fluorescence 635 nm, primary screen (AID 1181); conditions: higher = more signal;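 also: score merges 667 nm emission and signal to noise over triplicate slides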
Sequence of E3 ubiquitin-protein ligase XIAP (Homo sapiens) (P98170 whole entry, looked up): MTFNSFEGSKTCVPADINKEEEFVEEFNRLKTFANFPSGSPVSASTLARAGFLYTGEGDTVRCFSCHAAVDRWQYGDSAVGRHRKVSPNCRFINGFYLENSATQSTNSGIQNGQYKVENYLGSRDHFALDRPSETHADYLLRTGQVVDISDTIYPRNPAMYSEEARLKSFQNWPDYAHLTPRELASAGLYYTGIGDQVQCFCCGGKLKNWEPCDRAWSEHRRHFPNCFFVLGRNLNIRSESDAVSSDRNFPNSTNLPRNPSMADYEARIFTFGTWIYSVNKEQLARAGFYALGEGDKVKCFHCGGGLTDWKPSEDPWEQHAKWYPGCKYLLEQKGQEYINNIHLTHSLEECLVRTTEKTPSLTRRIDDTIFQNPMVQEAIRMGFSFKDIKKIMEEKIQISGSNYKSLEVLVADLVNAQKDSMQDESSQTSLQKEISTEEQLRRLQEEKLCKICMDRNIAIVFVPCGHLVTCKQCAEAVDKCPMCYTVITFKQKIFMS

Sequence of Dihydroorotate dehydrogenase (quinone), mitochondrial (Plasmodium falciparum (isolate 3D7)) (Q08210 whole entry, looked up): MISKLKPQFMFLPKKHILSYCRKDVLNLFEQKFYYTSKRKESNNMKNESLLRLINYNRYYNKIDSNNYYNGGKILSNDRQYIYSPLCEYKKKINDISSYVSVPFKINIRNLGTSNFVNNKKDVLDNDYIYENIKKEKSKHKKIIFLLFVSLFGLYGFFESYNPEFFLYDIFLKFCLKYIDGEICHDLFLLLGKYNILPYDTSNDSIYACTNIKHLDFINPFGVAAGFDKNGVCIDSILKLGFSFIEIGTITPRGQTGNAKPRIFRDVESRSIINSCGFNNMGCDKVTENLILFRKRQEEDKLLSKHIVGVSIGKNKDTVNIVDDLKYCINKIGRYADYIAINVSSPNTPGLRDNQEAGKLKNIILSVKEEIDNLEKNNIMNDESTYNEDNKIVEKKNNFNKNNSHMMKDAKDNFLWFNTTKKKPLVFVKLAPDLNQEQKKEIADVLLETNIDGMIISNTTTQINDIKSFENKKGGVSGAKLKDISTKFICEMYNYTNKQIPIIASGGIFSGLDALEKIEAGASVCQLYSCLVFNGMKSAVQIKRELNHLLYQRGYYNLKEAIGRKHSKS

CCCC[C@H]1C[C@@H]1[C@@H]1N(C(C)=O)[C@H](c2cccc(OC)c2)CC12CC2
z-score [1]: -1.54
z-score [2]: -0.134
z-score [3]: -0.793
z-score [4]: -0.762
z-score [5]: -0.778
z-score [6]: -1.07
z-score [7]: 0.546 (inactive)
z-score [8]: -0.172
z-score [9]: -0.643
z-score [10]: 2.94 (inactive)
z-score [11]: 0.527
z-score [12]: -6.41 (inactive)
z-score [13]: 1.05 (inactive)
composite z-score [14]: 0.348 (inactive)
z-score [15]: -0.499 (inactive)
z-score [16]: 0.52 (inactive)
z-score [17]: -0.083 (inactive)
z-score [18]: -0.791 (inactive)
z-score [19]: 1.43
composite z-score [20]: -0.0416

CN(C)CCCC[C@@H]1NC(=O)[C@@H]2C[C@H](C(=O)NCCCCCCNC(=O)CS)[C@H](c3ccc(O)cc3)N2C1=O
z-score [1]: -0.121
z-score [2]: -0.145
z-score [3]: 0.548
z-score [4]: -0.0172
z-score [5]: 0.381
z-score [6]: -0.175
z-score [7]: 0.207 (inactive)
z-score [8]: -0.223
z-score [9]: -0.136
z-score [10]: 0.579 (inactive)
z-score [11]: 0.155
z-score [12]: -0.17 (inactive)
z-score [13]: -0.353 (inactive)
composite z-score [14]: -0.173 (inactive)
z-score [15]: 0.767 (inactive)
z-score [16]: -0.264 (inactive)
z-score [17]: -0.19 (inactive)
z-score [18]: -0.551 (inactive)
z-score [19]: 0.0875
composite z-score [20]: 0.0013

CC1CC/C=C\[C@H]2OC34C=CCN(Cn5nnc6ccccc65)C(=O)[C@H]3N(CCCCCCO)C(=O)[C@@H]4C2C(=O)O1 (stereo not given in full)
z-score [1]: 0.264
z-score [2]: -0.0662
z-score [3]: 0.91
z-score [4]: 1.95
z-score [5]: 0.456
z-score [6]: 1.63
z-score [7]: 0.53 (inactive)
z-score [8]: 0.8
z-score [9]: -0.657
z-score [10]: 0.0188 (inactive)
z-score [11]: 0.535
z-score [12]: -0.705 (inactive)
z-score [13]: 0.501 (inactive)
composite z-score [14]: -0.374 (inactive)
z-score [15]: 0.137 (inactive)
z-score [16]: 0.85 (inactive)
z-score [17]: 0.816 (inactive)
z-score [18]: 0.703 (inactive)
z-score [19]: 1.16
composite z-score [20]: -0.244

C[C@@H]1ON(c2ccccc2)[C@H](c2ccccc2)[C@H]1C(=O)O
z-score [1]: -0.0985
z-score [2]: 0.375
z-score [3]: -0.374
z-score [4]: -0.655
z-score [5]: 0.0402
z-score [6]: -0.246
z-score [7]: -0.212 (inactive)
z-score [8]: -0.0601
z-score [9]: -0.599
z-score [10]: -0.236 (inactive)
z-score [11]: 0.0656
z-score [12]: 0.0157 (inactive)
z-score [13]: -0.0211 (inactive)
composite z-score [14]: 0.341 (inactive)
z-score [15]: 0.188 (inactive)
z-score [16]: 0.058 (inactive)
z-score [17]: -0.636 (inactive)
z-score [18]: -1.02 (inactive)
z-score [19]: 0.481
composite z-score [20]: -0.0343

COc1ccc(NN2C(C(O)c3ccc(I)cc3)C=CC3C(=O)N(C4CCCCC4)C(=O)C32)cc1 (stereo not given)
z-score [1]: -0.302
z-score [2]: -0.971
z-score [3]: 0.181
z-score [4]: -1.06
z-score [5]: 0.295
z-score [6]: 0.126
z-score [7]: 0.0889 (inactive)
z-score [8]: 0.0764
z-score [9]: -1.65
z-score [10]: 1.47 (inactive)
z-score [11]: 1.59
z-score [12]: 0.0997 (inactive)
z-score [13]: 0.28 (inactive)
composite z-score [14]: 0.526 (inactive)
z-score [15]: 0.726 (inactive)
z-score [16]: 0.475 (inactive)
z-score [17]: -0.558 (inactive)
z-score [18]: 0.725 (inactive)
z-score [19]: -0.313
composite z-score [20]: 0.144

C=C(C)[C@@H]1CC=C(C(O)C2C=CC3C(=O)N(C)C(=O)C3N2Nc2ccc([N+](=O)[O-])cc2[N+](=O)[O-])CC1 (stereo not given in full)
z-score [1]: -0.34
z-score [2]: -0.924
z-score [3]: -0.303
z-score [4]: -0.731
z-score [5]: -2.48
z-score [6]: -0.286
z-score [7]: -1.71 (inactive)
z-score [8]: 0.553
z-score [9]: -0.755
z-score [10]: -0.375 (inactive)
z-score [11]: -0.902
z-score [12]: 0.522 (inactive)
z-score [13]: -1.28 (inactive)
composite z-score [14]: -0.109 (inactive)
z-score [15]: 0.599 (inactive)
z-score [16]: 0.442 (inactive)
z-score [17]: -0.358 (inactive)
z-score [18]: -0.339 (inactive)
z-score [19]: -1.1
composite z-score [20]: 0.158

O=C(NCc1ccc(F)cc1)[C@H]1C[C@H]2C(=O)N3CCC[C@H]3C(=O)N2[C@H]1c1ccc(O)cc1
z-score [1]: -0.965
z-score [2]: 0.625
z-score [3]: -0.647
z-score [4]: -0.896
z-score [5]: -0.625
z-score [6]: 0.552
z-score [7]: 0.811 (inactive)
z-score [8]: 0.207
z-score [9]: -0.396
z-score [10]: -0.0909 (inactive)
z-score [11]: -0.388
z-score [12]: -0.542 (inactive)
z-score [13]: 0.698 (inactive)
composite z-score [14]: -1.47 (inactive)
z-score [15]: 2.39 (inactive)
z-score [16]: -0.795 (inactive)
z-score [17]: 0.639 (inactive)
z-score [18]: -0.545 (inactive)
z-score [19]: 0.379
composite z-score [20]: 0.33

COC(=O)[C@@]1(Cc2ccc(OC)cc2)[C@H]2c3cc(C(=O)N(C)C)[nH]c3C[C@H]2CN1C(=O)c1ccccc1
z-score [1]: -0.974
z-score [2]: -0.539
z-score [3]: 0.683
z-score [4]: 0.945
z-score [5]: 0.184
z-score [6]: 1.46
z-score [7]: -0.372 (inactive)
z-score [8]: -0.582
z-score [9]: -0.488
z-score [10]: 0.145 (inactive)
z-score [11]: -0.576
z-score [12]: 0.304 (inactive)
z-score [13]: -0.798 (inactive)
composite z-score [14]: -0.309 (inactive)
z-score [15]: -0.471 (inactive)
z-score [16]: 0.68 (inactive)
z-score [17]: -0.151 (inactive)
z-score [18]: 0.192 (inactive)
z-score [19]: -0.247
composite z-score [20]: -0.147

C=C(CCCC)/C(=C/C[C@H](OC(=O)c1ccncc1)c1ccccc1OCCO)c1cc(C(=O)OC)ccc1OC
z-score [1]: -0.0906
z-score [2]: 0.503
z-score [3]: -0.629
z-score [4]: -3.29
z-score [5]: -1.82
z-score [6]: 2.06
z-score [7]: -0.292 (inactive)
z-score [8]: -0.262
z-score [9]: 0.732
z-score [10]: 0.613 (inactive)
z-score [11]: -0.345
z-score [12]: 0.431 (inactive)
z-score [13]: 0.531 (inactive)
composite z-score [14]: -1.36 (inactive)
z-score [15]: 0.297 (inactive)
z-score [16]: -0.3 (inactive)
z-score [17]: 0.128 (inactive)
z-score [18]: 0.0401 (inactive)
z-score [19]: 1.09
composite z-score [20]: -0.184
